Records with an inconclusive call do not appear. Where a call stands in place of a potency, no number is given. Active and inactive are the calls of the source. Calls come from the whole dose curve; as a rule, active = well fitted curve in the direction sought with a large enough effect; inconclusive = small, poorly fitted or top-dose-only effect, or another doubt; inactive = no such curve, though single readings can be large; an effect the other way counts as inactive or inconclusive.
Columns and labels:
[1] = qHTS to identify inhibitors of the type 1 interferon - major histocompatibility complex class I in skeletal muscle: primary screen against the NCATS LOPAC collection (AID 1347405); conditions: iHSKM muscle cells, IFN-b-induced MHC-I HiBiT luminescence, 24 h; series mostly up to 45.9 µM;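 note: lytic HiBiT luminescence reporting HLA-B protein level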; note: potency is the fitted concentration of half-maximal effect
Outline: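 Immortalized human C25cl48 myoblasts with HiBiT knocked into endogenous HLA-B*08:01 were stimulated with 4.0 ng/ml IFN-beta and given compounds in a 7-point, 1:4.3 titration from 46 uM final; after 24 hrs, lytic HiBiT luminescence was read.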

[2] = qHTS for inhibitors of adenylyl cyclases using a fission yeast platform: a pilot screen against the NCATS LOPAC library (AID 1347410); conditions: S. pombe CHP2027, fbp1-GFP fluorescence, 18 h, yeast expressing mammalian AC9 and human GNAS; series mostly up to 57.5 µM
Outline: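 S. pombe CHP2027 (AC9-GNAS-PDE4D2) carrying a PKA-repressed fbp1-GFP reporter was exposed to LOPAC compounds (final up to 57 µM) for 18 h at 30C in the dark, in EMM with histidine, lysine and uracil; GFP gain-of-signal read by laser scanning cytometry.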

[3] = Validation qHTS assay for inhibitors of Activation Induced Cytidine Deaminase (AID): UDG Counterscreen signal (AID 1347427); conditions: biochemical UDG counterscreen, fluorescence signal; series mostly up to 115 µM
Outline: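 Counterscreen read of UDG activity (2 U/mL, 4/3x) in the FRET deamination format with AID (1 uM, 4/3x), DJC20/DJC23 substrates (250 nM, 4x), 4 h at room temperature. NaOH stop, fluorescence at 560 ex/665 em.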

[4] = molecular target: Single-stranded DNA cytosine deaminase (Homo sapiens) (UniProt Q9GZX7); assay: Validation qHTS assay for inhibitors of Activation Induced Cytidine Deaminase (AID): AID signal (AID 1347429); conditions: Recombinant AID, FRET ssDNA deamination with UDG, fluorescence; series mostly up to 115 µM
Sequence of Single-stranded DNA cytosine deaminase (Homo sapiens) (Q9GZX7 whole entry, looked up): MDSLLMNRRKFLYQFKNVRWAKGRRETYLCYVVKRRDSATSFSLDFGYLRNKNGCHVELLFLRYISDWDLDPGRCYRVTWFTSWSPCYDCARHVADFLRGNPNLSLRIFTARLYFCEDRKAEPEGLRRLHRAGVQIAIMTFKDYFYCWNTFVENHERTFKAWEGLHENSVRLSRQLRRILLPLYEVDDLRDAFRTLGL
Outline: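 AID and UDG were combined and compounds added at final up to 114 uM, then DJC20/DJC23 FRET substrate was added for 4 hr at room temperature. NaOH was then added for 30 min before fluorescence was read at 540/590 nm.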

SMILES	Potency [1]	outcome [2]	Potency [3]	Potency [4]
Oc1ccc(/C=C/c2ccc(/C=C/c3ccc(O)cc3)c(Br)c2)cc1	inactive	inactive	inactive	inactive
Nc1ncnc2c1ncn2C1CCCO1 (stereo not given)	inactive	inactive	inactive	inactive
Cc1nc2n(c(=O)c1CCN1CCC(c3noc4cc(F)ccc34)CC1)CCCC2O (stereo not given)	inactive	inactive	inactive	inactive
CCCCCCCCCCC/C=C\C(C)(C)/C=C\CCCC(=O)O	inactive	inactive	inactive	–
NCCC1CCCC(CCN)N1 (stereo not given)	inactive	inactive	inactive	inactive
NC1(C(=O)O)CC1	inactive	inactive	inactive	inactive
C=CCN1CCc2c(cc(O)c(O)c2Cl)C(c2ccccc2)C1 (stereo not given)	inactive	inactive	inactive	inactive
N[C@H](C(=O)O)[C@H]1C[C@@H]1C(=O)O	inactive	inactive	inactive	inactive
O=[N+]([O-])c1cccc2c(Br)[nH]nc12	inactive	inactive	inactive	inactive
O=C1C2C=CC=CC2=NC(=S)N1CCN1CCC(=C(c2ccc(F)cc2)c2ccc(F)cc2)CC1 (stereo not given)	inactive	inactive	inactive	inactive
CCCCCCCCCC(=O)NC(CN1CCOCC1)[C@H](O)c1ccccc1 (stereo not given in full)	inactive	inactive	inactive	inactive
COc1ccc2c(c1)CCC1C2CC[C@@]2(C)C1CC[C@@H]2NCCCCCCN1C(=O)C=CC1=O (stereo not given in full)	inactive	inactive	inactive	inactive
COc1cc(C(O)CO)ccc1O (stereo not given)	inactive	inactive	inactive	inactive
O=C(O)c1ccccc1Nc1ccccc1	inactive	inactive	inactive	inactive
Cc1cccc(C(=O)NCN2CCN(c3ccccc3C#N)CC2)c1	inactive	inactive	inactive	inactive
O=C(O)c1cc2cc(F)ccc2[nH]1	inactive	inactive	inactive	inactive
Cc1nc2c(OCc3ccccc3)cccn2c1CC#N	inactive	inactive	inactive	inactive
CN1CC(O)C(O)C(O)C1CO (stereo not given)	inactive	inactive	inactive	inactive
Cn1c(=O)c2c(nc(/C=C/c3cccc(Cl)c3)n2C)n(C)c1=O	inactive	inactive	inactive	inactive
NC/C=C\C(=O)O	inactive	inactive	inactive	inactive
COCc1nc2c([nH]1)c(=O)n(C)c(=O)n2CC(C)C	inactive	inactive	inactive	inactive

SMILES	Potency [1]	outcome [2]	Potency [3]	Potency [4]
CCOC(=O)C12CC1/C(=N/O)c1ccccc1O2 (stereo not given)	inactive	inactive	inactive	inactive
CC1C(=O)N(C)C(=O)c2nc[nH]c21 (stereo not given)	inactive	inactive	inactive	inactive
C=CCN1CCc2cc(O)c(O)cc2C(c2ccccc2)C1 (stereo not given)	inactive	inactive	inactive	inactive
NC1CCN(O)C1=O (stereo not given)	inactive	inactive	inactive	inactive
COc1cc(CC(=O)O)ccc1O	inactive	inactive	inactive	inactive
CC(C)(C)c1ccc(/C=C/C(=O)Nc2ccc3c(c2)OCCO3)cc1	inactive	inactive	inactive	inactive
NC(N)=NC(N)=Nc1ccccc1	inactive	inactive	inactive	inactive
O=C(O)/C=C/c1ccc(O)c(O)c1	inactive	inactive	inactive	inactive
NCC(O)(CS(=O)(=O)O)c1ccc(Cl)cc1 (stereo not given)	inactive	inactive	inactive	inactive
c1ccc(C(NCCNC(c2ccccc2)c2ccccc2)c2ccccc2)cc1	inactive	inactive	inactive	inactive
O=c1oc(Cl)c(Cl)c2ccccc12	inactive	inactive	inactive	inactive
COc1cc(C(O)C(=O)O)ccc1O (stereo not given)	inactive	inactive	inactive	inactive
COc1ccc(CCN(C)CCc2ccc(OC)c(OC)c2)cc1OC	inactive	inactive	inactive	inactive
Cn1cc(C(F)(F)F)nc1-c1ccc(OCC(O)CNCCOc2ccc(O)c(C(N)=O)c2)cc1 (stereo not given)	inactive	inactive	inactive	inactive
Cc1ccc2c(c1)C(N1CCN(C)CC1)=Nc1cccnc1N2	inactive	inactive	inactive	inactive
N[C@H]1CONC1=O	inactive	inactive	inactive	inactive
CCC(=O)N1CCN(C(=O)c2ccccc2)CC1	inactive	inactive	inactive	inactive
Fc1ccc(CN(C2=NCCN2)c2c(Cl)cccc2Cl)cc1	inactive	inactive	inactive	inactive
N=C(N)c1ccccc1	inactive	inactive	inactive	inactive
C[C@]12C=CC(=O)C=C1CC[C@@H]1C2=CC[C@]2(C)[C@@H](C(=O)CN3CCN(c4cc(N5CCCC5)nc(N5CCCC5)n4)CC3)CC[C@@H]12	inactive	inactive	inactive	inactive
CC(N)=NCCCC[C@@H](N)C(=O)O	inactive	inactive	inactive	inactive

SMILES	Potency [1]	outcome [2]	Potency [3]	Potency [4]
COC(=O)[C@H](NC(=O)c1cc(-c2ccccc2)nc2ccccc12)c1ccccc1	inactive	inactive	inactive	inactive
C[C@](Cc1ccc(O)c(O)c1)(NN)C(=O)O	inactive	inactive	inactive	inactive
CCCOC(=O)c1c(-c2ccccc2)nc(CC)c(C(=O)SCC)c1CCC	inactive	inactive	inactive	inactive
CCCN(CCc1ccccc1)C1CCc2c(O)cccc2C1 (stereo not given)	inactive	inactive	inactive	inactive
C=C(C)C1CC=C(C(=O)O)CC1 (stereo not given)	inactive	inactive	inactive	inactive
CCCCCCC(=O)OC1CC(C)(C)NC(C)(C)C1	inactive	inactive	inactive	inactive
COc1cc2c(CCNC(C)=O)c[nH]c2cc1O	inactive	inactive	inactive	inactive
CNc1ncnc2c1ncn2[C@H]1C[C@H](OP(=O)(O)O)[C@@H](COP(=O)(O)O)O1	inactive	inactive	inactive	inactive
Cn1cc(C(=O)OCC2CCN(CCNS(C)(=O)=O)CC2)c2ccccc21	inactive	inactive	inactive	inactive
CC[C@H](NC(=O)c1c(C)c(-c2ccccc2)nc2ccccc12)c1ccccc1	inactive	inactive	inactive	inactive
O=c1onc2n1-c1cc(Br)ccc1OC2	inactive	inactive	inactive	inactive
NC(=O)c1cc[n+](CC2=C(C(=O)O)N3C(=O)[C@@H](NC(=O)[C@@H](c4ccccc4)S(=O)(=O)[O-])[C@H]3SC2)cc1	inactive	inactive	inactive	inactive
NCCCCN	inactive	inactive	inactive	inactive
O=c1onc2cnc3ccccc3n12	inactive	inactive	inactive	inactive
N[C@@H](Cc1ccc(F)cc1)C(=O)O	inactive	inactive	inactive	inactive
NC(N)=NC(N)=Nc1cccc(Cl)c1	inactive	inactive	inactive	inactive
O=C1Cc2c([nH]c3ccc(Br)cc23)-c2ccccc2N1	12.6 µM (active)	inactive	inactive	inactive
O=C(O)C1=CCCN(CCON=C(c2ccccc2)c2ccccc2)C1	inactive	inactive	inactive	inactive
Cc1cc2c(cc1Cl)N(C(=O)Nc1ccnc3ccccc13)CC2	inactive	inactive	inactive	inactive
c1ccc2c(c1)CCC[C@H]2Nc1nc2ccccc2[nH]1	inactive	inactive	inactive	inactive
COc1ccccc1N1CCN(CCCNc2c(C)c(=O)n(C)c(=O)n2C)CC1	inactive	inactive	inactive	inactive

SMILES	Potency [1]	outcome [2]	Potency [3]	Potency [4]
O=C(O)[C@H]1NCCC[C@H]1C(=O)O	inactive	inactive	inactive	inactive
CSc1nc(N)c2ncn([C@@H]3O[C@H](COP(=O)(O)OP(=O)(O)O)C(O)[C@H]3O)c2n1 (stereo not given in full)	inactive	inactive	inactive	inactive
CCN1C(=O)C=CC1=O	inactive	inactive	inactive	inactive
Cn1c(=O)[nH]c2ncn(C)c2c1=O	inactive	inactive	inactive	inactive
NOCC(=O)O	inactive	inactive	inactive	inactive
COc1cc(N)c(Cl)cc1C(=O)OCCN1CCCCC1	inactive	inactive	inactive	inactive
C[C@H](NC(=O)/C(C#N)=C/c1ccc(O)c(O)c1)c1ccccc1	inactive	inactive	inactive	inactive
NCC(O)C1CCCCCCC1 (stereo not given)	inactive	inactive	inactive	inactive
CCN(c1nc(N)c(C(=O)N=C(N)N)nc1Cl)C(C)C	inactive	inactive	inactive	inactive
CN(C)CCC(c1ccc(Br)cc1)c1ccccn1 (stereo not given)	inactive	inactive	inactive	inactive
CNc1cc(NS(=O)(=O)c2ccc(N)cc2)nc(NC)n1	inactive	inactive	inactive	inactive
Nc1ncnc2c1ncn2C1CCCC1	inactive	inactive	inactive	inactive
Brc1c(Br)c(Br)c2[nH]cnc2c1Br	12.6 µM (active)	inactive	inactive	inactive
c1ccc(C(NCc2cccnc2)(c2ccccc2)c2ccccc2)cc1	inactive	inactive	inactive	inactive
O=c1[nH]c(=O)c2nc3ccccc3nc2[nH]1	inactive	inactive	inactive	inactive
OCC1NCC(O)C(O)C1O (stereo not given)	inactive	inactive	inactive	inactive
CC(N)=O	inactive	inactive	inactive	inactive
Nc1ncnc2c1nc(Br)n2C1OC2COP(=O)(O)O[C@@H]2C1O (stereo not given in full)	inactive	inactive	inactive	inactive
COc1cc(/C=C(\C#N)C(=O)c2ccc(O)c(O)c2)cc(I)c1O	inactive	inactive	inactive	inactive
CCCCCC[C@@H]([C@@H](C)O)n1cnc2c(N)ncnc21	inactive	inactive	inactive	inactive
CC1CNCCN1S(=O)(=O)c1cccc2cnccc12 (stereo not given)	inactive	inactive	inactive	inactive
